Laboratory results taken from PubChem BioAssay AID1345085 (National Center for Advancing Translational Sciences (NCATS), 2018).
Inconclusive results are not listed. Active and inactive are the calls of the source. The call rests on the fitted dose curve; in most records, active means well fitted cell-killing curve with a large enough effect; inconclusive means small, poorly fitted or top-dose-only effect, or effect the other way; inactive means no such curve, though single readings can be large or run the other way.

Test system: Es-2
Assay: Confirmatory qHTS for gynecologic anti-cancer compounds from libraries of approved drugs and bioactive compounds; further: nearly all actives have a fitted effect of over 55% in size
Details: gynecologic cancer cell panel viability, ATPlite luminescence, 48 h; series mostly up to 57.6 µM; activity change, negative = viability loss: at the top concentration
Method in brief: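 1,000 cells/well; 16 h pre-incubation 37 C, 5% CO2; pin-transferred cpd in DMSO, 11 conc (1:3), 57.5 uM–0.977 nM; 48 h; ATPlite, 15 min RT; luminescence → IC50.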
On the % scale 0 is the no-effect control and ±100 the full control effect; potency means the concentration at half of the fitted maximal effect.

| SMILES | Potency | activity change, negative = viability loss |
| --- | --- | --- |
| CC(C)C[C@H](NC(=O)[C@@H](NC(=O)c1cccc(-c2ccccc2)n1)[C@@H](C)O)B(O)O | 0.0685 µM (active) | – |
| O=C(CCCCCCNC(=O)c1cnc(N(c2ccccc2)c2ccccc2)nc1)NO | 13.7 µM (active) | – |
| CC(C)C[C@H](NC(=O)[C@H](Cc1ccccc1)NC(=O)c1cnccn1)B(O)O | 0.0611 µM (active) | – |
| Nc1nc(=S)c2[nH]cnc2[nH]1 | 3.43 µM (active) | – |
| CC(C)[C@@H](CS(=O)(=O)C(C)C)N1C(=O)[C@@](C)(CC(=O)O)C[C@H](c2cccc(Cl)c2)[C@H]1c1ccc(Cl)cc1 | – | 20.7% (inactive) |
| CCS(=O)(=O)N1CCN(c2ccc(Nc3ncc(C(N)=O)c(NC4CC4)n3)cc2)CC1 | – | -23% (inactive) |
| CCC1C(=O)N(C)c2cnc(Nc3ccc(C(=O)NC4CCN(C)CC4)cc3OC)nc2N1C1CCCC1 (configuration not stated) | 0.0611 µM (active) | – |
| COc1cc2c(c(OC)c1OC)-c1ccc(OC)c(=O)cc1[C@@H](NC(C)=O)CC2 | 0.0708 µM (active) | – |
| COc1cc(N2CCC(N3CCN(C)CC3)CC2)ccc1Nc1ncc(Cl)c(Nc2ccccc2S(=O)(=O)C(C)C)n1 | 24.3 µM (active) | – |
| CNC1CCC(N(Cc2cccc(-c3ccncc3)c2)C(=O)c2sc3ccccc3c2Cl)CC1 (configuration not stated) | 24.3 µM (active) | – |
| CCc1c2c(nc3ccc(OC(=O)N4CCC(N5CCCCC5)CC4)cc13)-c1cc3c(c(=O)n1C2)COC(=O)[C@]3(O)CC | 12.2 µM (active) | – |
| N#CC1(c2cccc(C(=O)Nc3cc(Oc4ccc5nc(NC(=O)C6CC6)sc5n4)ccc3F)c2Cl)CC1 | 5.44 µM (active) | – |
